# The panel holds about 83,000 compounds, 20% with a hit somewhere; the sample as a whole holds those more often.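 How to read the values: 0–100, growth inhibition (40 = 60% inhibited); 0, no net growth; -100 to 0, cell death (-40 = 40% of starting cells died; -100 = all dead).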 A number with no mark means an inactive call. Activity calls are given as the source filed them. How the source made its calls: active means growth percent below 10; inactive means the rest.
# What was measured:
# Assay in all cases: NCI-60 one-dose screen, 48 h (100 = growth as untreated, 0 = no growth, -100 = all killed)
# Settings in all cases: 10 µM unless noted
# NCI-H23 lung = test system: NCI-H23 lung
# NCI-H226 lung = test system: NCI-H226 lung
# NCI-H322M lung = test system: NCI-H322M lung
# HOP-62 NSCLC = test system: HOP-62 NSCLC
# NCI-H460 lung = test system: NCI-H460 lung
# HOP-92 NSCLC = test system: HOP-92 NSCLC
# NCI-H522 lung = test system: NCI-H522 lung
# A549/ATCC NSCLC = test system: A549/ATCC NSCLC
# 786-0 renal = test system: 786-0 renal
# COLO 205 colon = test system: COLO 205 colon
SMILES,growth (NCI-H23 lung),growth (NCI-H226 lung),growth (NCI-H322M lung),growth (HOP-62 NSCLC),growth (NCI-H460 lung),growth (HOP-92 NSCLC),growth (NCI-H522 lung),growth (A549/ATCC NSCLC),growth (786-0 renal),growth (COLO 205 colon)
COc1ccc(N(Cc2cc(OC)c(OC)c(OC)c2)C2OC(=O)c3ccccc32)cc1 (stereo not given),36.7%,67.2%,52.4%,28.1%,10.4%,51.3%,-17.2% (active),23.7%,61.8%,-3.48% (active)
COCCOc1ccc(-c2nc3ccc(-c4nc5ccc(N6CCN(C)CC6)cc5[nH]4)cc3[nH]2)cc1,-4.24% (active),-8.04% (active),17%,14.2%,35.9%,26.4%,-41.9% (active),67.9%,26.8%,-10.9% (active)
CN1CCCCC1CCN1c2ccccc2Sc2ccc(Br)cc21 (stereo not given),77.4%,89.9%,59.1%,85.7%,64.9%,45.5%,62.9%,67.5%,55%,51.5%
CC#Cc1nc2ccccc2c(=O)[nH]1,80.6%,64.5%,104%,58.3%,73%,92.7%,52.6%,72.2%,42%,78.7%
C[C@@]1(N2C(=O)OC[C@@H]2c2ccccc2)C(=O)N([C@H](CC(=O)N2CCC(N3CCCCC3)CC2)C(=O)NCc2cccc(C(F)(F)F)c2)[C@@H]1/C=C/c1ccccc1,78.8%,89.6%,72.8%,84.7%,2.37% (active),64.4%,-9.84% (active),54.6%,70%,-67.1% (active)
CC(=O)Oc1cc2cnc3c4cc(OC(C)=O)c(OC(C)=O)cc4ccc3c2cc1OC(C)=O,25.4%,36.4%,5.6% (active),28.7%,9.99% (active),18.6%,-28.8% (active),25.5%,18.9%,78%
C[C@H](CCC(=O)O)[C@H]1CC[C@H]2[C@@H]3CC[C@@H]4/C(=C\c5ccco5)C(=O)/C(=C\c5ccco5)C[C@]4(C)[C@H]3CC[C@]12C,70.4%,89.2%,95.6%,116%,81.9%,106%,37.3%,72.1%,91%,87.3%
CC1(C)CC(C(=O)OCCCCCCCCCCC[P+](c2ccccc2)(c2ccccc2)c2ccccc2)C(C)(C)N1O (stereo not given),-61.1% (active),-65.6% (active),-20.6% (active),-45.5% (active),-79.8% (active),-68.8% (active),-29.4% (active),-42.6% (active),-75.4% (active),-79.9% (active)
O=c1c2cccc3c(Nc4c(F)cccc4F)ccc(c32)c2nc3ccccc3n12,85.8%,75.1%,86.8%,85.6%,72.7%,64.2%,83%,82.4%,100%,84.9%
CCN(CC)C12CCCCC1(C)C(C#N)(C#N)C(C#N)=C(N)O2 (stereo not given),101%,95.6%,91.3%,98.8%,114%,83.8%,105%,106%,108%,140%
C=C1CC[C@@H]2[C@](C)(COC(C)=O)[C@H](OC(C)=O)CC[C@@]2(C)[C@@H]1CC(Nc1ccc(S(=O)(=O)Nc2nc(C)cc(C)n2)cc1)C1=CCOC1=O (stereo not given in full),84.3%,86.7%,97.2%,103%,90.3%,90.1%,22%,65.3%,103%,77%
Oc1cccc(Nc2nccc(-c3ccc4ccccc4c3)n2)c1,33.2%,70.8%,46%,27.2%,16.1%,63.5%,15.6%,30.7%,30.1%,84.7%
O=c1c2cccc3c(NC4CCCCC4)ccc(c32)c2nc3ccccc3n12,46%,72%,82.3%,90.6%,34.7%,48.4%,61.5%,66.5%,108%,75.6%
COc1ccc(/C=c2/c(=O)[nH]c3nc4sc(C)c(C)c4c(=O)n23)cc1,90.7%,94%,98.7%,100%,88.3%,92.6%,74.4%,79.7%,88.1%,111%
CCN(CC)CC(C)(C)C(=O)/C=C/c1ccccc1,62.1%,63.5%,67.7%,90.6%,32.3%,34.7%,60.6%,80.3%,60%,53.4%
COc1ccc(S(=O)(=O)NCCNc2nccc(-c3c(-c4cccc([N+](=O)[O-])c4)nc4sccn34)n2)cc1,93.1%,82.2%,97.5%,99.3%,87.3%,87.5%,86%,80.2%,87.9%,95.1%
COC(=O)C12C3C(=O)N(c4ccc(OC)cc4)C(=O)C3C(c3cn(-c4ccccc4)nc3C)N1[C@H](c1cn(-c3ccccc3)nc1C)[C@@H]1C(=O)N(c3ccc(OC)cc3)C(=O)[C@@H]12 (stereo not given in full),103%,99.7%,112%,116%,99.8%,97.4%,91.2%,100%,102%,112%
Cc1ccc2c(c1)C(=O)c1c-2c(OCCCN(C)C)nc2ccccc12,7.88% (active),32.8%,19.6%,19.9%,-8.22% (active),-10.7% (active),-11% (active),-43.9% (active),44.7%,-30.6% (active)
CCN(CC)CCC(=O)Nc1ccc(Cn2nnc3c2C(=O)c2nnn(Cc4ccc(NC(=O)CCN(CC)CC)cc4)c2C3=O)cc1,-24.6% (active),-49.5% (active),-75.3% (active),-34.5% (active),-29.7% (active),-44.3% (active),-73.5% (active),-58.1% (active),88.7%,-86.7% (active)
O=[N+]([O-])c1cccc(-c2nc3sccn3c2-c2ccnc(NCCCNS(=O)(=O)c3ccc(Br)cc3)n2)c1,41.4%,41%,76.1%,74.7%,66.7%,78%,37.4%,53.8%,75.5%,41.3%
Cc1noc(C)c1-c1cc(O)cc(C(O)c2ccccc2)c1 (stereo not given),68.1%,65.5%,47.6%,47.2%,67.2%,25.6%,22.1%,55.4%,54.8%,37.1%
CC(=O)OCC1OC(OC2=C(CC=C(Cl)Cl)C(=O)c3ccccc3C2=O)C(OC(C)=O)C(OC(C)=O)C1OC(C)=O (stereo not given),105%,85%,102%,92.7%,95.1%,-9.2% (active),3.88% (active),102%,102%,97.6%
CN(C)CCCC(=O)Nc1ccc(Cn2nnc3c2C(=O)c2nnn(Cc4ccc(NC(=O)CCCN(C)C)cc4)c2C3=O)cc1,2.08% (active),102%,38.5%,83.2%,31%,116%,71.8%,91.9%,96.9%,-9.75% (active)
O=C1C=CC(Nc2ccccc2[N+](=O)[O-])C1Nc1ccccc1[N+](=O)[O-] (stereo not given),6.85% (active),-41.7% (active),79.1%,90.9%,59%,-56.5% (active),-90.1% (active),92.2%,-76.7% (active),-79.2% (active)
CC[n+]1ccc2c(c1)C(=O)c1nccc3c1c-2nc1ccccc13,-27.9% (active),-67.1% (active),-16.3% (active),-27.6% (active),-82.1% (active),-11.9% (active),-38% (active),-4.31% (active),-14.4% (active),-23.8% (active)
CC(C)n1cc2c(N)ncnc2n1,103%,94.5%,86.6%,96.4%,107%,144%,99.3%,102%,100%,118%

# — PubChem BioAssay (NCI)
